From PubChem BioAssay
Shown are actives, neighbours in structure and some others; about 1.5% of the full set was active somewhere.
FBPA coupling cs: qHTS Assay for Inhibitors of Fructose-1,6-bisphosphate Aldolase from Giardia Lamblia: Coupling assay counterscreen. coupling enzyme system counterscreen, AmpLite Red fluorescence. activity change, negative = inhibition, % at 58.2 µM, hits read low. 290,000 compounds, 0.67% hits; in the data active = activity change below about -30%
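Counterscreen of the coupled detection system alone, without aldolase: glyceraldehyde-3-phosphate coupling enzymes plus AmpLite Red readout. Compounds at 57.5 uM final, 10 min RT preincubation, 20 min RT reaction, fluorescence 525/598 nm.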
TrxR1 inh: qHTS Assay for Inhibitors of Mammalian Selenoprotein Thioredoxin Reductase 1 (TrxR1): qHTS; Thioredoxin reductase 1, cytoplasmic (Rattus norvegicus), O89049; recombinant rTrxR1, NADPH fluorescence consumption, selenite substrate; Potency, µM (titrated, usually from 114 µM), for the others: at the top dose activity change, negative = inhibition, actives largely listed as inhibitors; 390,000 compounds, 1% hits; AID 588453, 2011; also: potency is read from the fitted curve at half-maximal effect; nearly all actives have a fitted effect of over 65% in size
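Rat TrxR1 (90 nM in the dispensed reagent) was pre-reduced with 400 uM NADPH for 5 min at room temperature, then incubated with compound for 15 min. After 400 uM selenite was added, NADPH fluorescence (Ex 340/Em 450 nm) was followed for 8 min.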
Eya2 phos inh: qHTS Assay for Inhibitors of the Phosphatase Activity of Eya2 | Protein phosphatase EYA2 (Homo sapiens), O00167 | recombinant Eya2, OMFP fluorescence dephosphorylation (OMFP is methylfluorescein phosphate) | Potency, µM (doses to about 76.9 µM), for the others: at the highest dose activity, negative = inhibition, actives largely listed as inhibitors | 330,000 compounds, 0.006% hits; also: potency is read from the fitted curve at half-maximal effect
Target sequence (O00167 whole entry, looked up): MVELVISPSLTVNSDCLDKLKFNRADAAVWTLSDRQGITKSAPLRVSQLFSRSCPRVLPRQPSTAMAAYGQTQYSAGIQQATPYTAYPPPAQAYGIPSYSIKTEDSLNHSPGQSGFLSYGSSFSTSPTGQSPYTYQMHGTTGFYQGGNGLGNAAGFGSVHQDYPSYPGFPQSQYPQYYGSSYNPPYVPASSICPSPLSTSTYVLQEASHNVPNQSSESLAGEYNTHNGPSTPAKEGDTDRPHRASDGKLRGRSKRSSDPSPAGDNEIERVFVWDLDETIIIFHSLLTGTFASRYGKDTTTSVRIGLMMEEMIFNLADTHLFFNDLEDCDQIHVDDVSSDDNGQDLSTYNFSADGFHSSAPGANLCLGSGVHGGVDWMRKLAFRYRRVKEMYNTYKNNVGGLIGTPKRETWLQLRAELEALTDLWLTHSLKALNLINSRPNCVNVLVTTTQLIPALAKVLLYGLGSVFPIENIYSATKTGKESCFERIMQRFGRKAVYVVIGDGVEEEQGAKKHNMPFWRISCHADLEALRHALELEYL
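Eya2 protein (added as 0.2 uM solution) was preincubated with compound for 10 min at ambient temperature in 50 mM HEPES pH 7.5, 50 mM NaCl, 5 uM MgCl2, 0.05% BSA, 1 mM DTT. OMFP (added at 50 uM) then reacted 10 min; fluorescence read at 485/525 nm.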
TrxR1 substrate: qHTS Assay for Substrates of Mammalian Selenoprotein Thioredoxin Reductase 1 (TrxR1): qHTS; 390,000 compounds, 0.01% hits; AID 588456, 2011; purified TrxR1 substrate turnover, NADPH consumption readout; Thioredoxin reductase 1, cytoplasmic (Rattus norvegicus), O89049; Potency, µM (doses to about 114 µM), for the others: at the highest dose activity change, negative = substrate turnover; also: potency is read from the fitted curve at half-maximal effect; nearly all actives have a fitted effect of over 50% in size
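Rat TrxR1, dispensed at 90 nM, was prereduced with 400 uM NADPH (final) for 5 min at ~22 deg C, then incubated with compound 15 min before 400 uM selenite. A first-read NADPH fluorescence drop versus no-compound background flagged substrates.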
mIDH1 inhibitor: qHTS for Inhibitors of mutant isocitrate dehydrogenase 1 (IDH1): qHTS | AID 602179, 2012 | 390,000 compounds, 0.093% hits | Potency, µM (series often up to 76.6 µM), for inactives: at the top dose activity change, negative = inhibition, usual class: inhibitors | IDH1-R132H enzyme, NADPH consumption, diaphorase/resazurin fluorescence | Isocitrate dehydrogenase [NADP] cytoplasmic (Homo sapiens), O75874; also: potency is read from the fitted curve at half-maximal effect; nearly all actives have a fitted effect of over 65% in size
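IDH1-R132H (0.5 ug/mL) preincubated 30 min with compound, then NADPH (0.016 mM) and alpha-KG (2 mM) added; 80 min at RT, pH 7.5. Remaining NADPH coupled via diaphorase/resazurin to fluorescence (540/590 nm); concentration-response curves normalized to no-enzyme control.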
* = called active by the depositor; ? = inconclusive; . = no result shown; [ ] = dose if it differs, or a comment. Unless noted, calls follow the shape of the dose curve; as a rule, active = well fitted curve in the direction sought with a large enough effect; inconclusive = small, poorly fitted or top-dose-only effect, or another doubt; inactive = no such curve, though single readings can be large; an effect the other way counts as inactive or inconclusive. % is scaled to controls: 0 for no effect and ±100 for the full control effect.

SMILES	FBPA coupling cs	TrxR1 inh	Eya2 phos inh	TrxR1 substrate	mIDH1 inhibitor
O=C(NC(NC1CCS(=O)(=O)C1)C(=O)c1cccs1)c1ccccc1 (centres undefined)	1	-17%	0%	-4%	-1%
N#CC[n+]1cccc(Br)c1	.	-14%	.	11%[0.0914 µM]	.
CC(=O)N1CCN(/[N+]([O-])=N/Oc2ccc([N+](=O)[O-])cc2[N+](=O)[O-])CC1	.	10µM*	.	-4%	.
C=C1C[C@@]23CC[C@H]4[C@@](C)(CCC[C@@]4(C)C(=O)OC4OC(CO)C(O)C(O)C4O)[C@@H]2CC[C@]1(OC1OC(CO)C(O)C(O)C1OC1OC(CO)C(O)C(O)C1O)C3 (some centres undefined)	.	11%[57.1 µM]	0%	7%[57.1 µM]	.
CCC(=O)Nc1cccc(-c2cnc3ccccc3n2)c1	-1	-8%	-7%	-4%	7%
CCc1cc(-c2oncc2-c2ccc(OC)cc2)c(O)cc1OC	-7	.	.	.	.
CCNC(=O)N1c2ccc(OC)cc2C(C)=CC1(C)C	-40*	0%	-17%	25%	8%
O=C1C=CC2=C3c4cc(O)c(O)cc4C[C@@]3(O)COC2=C1	-9	.	.	.	.
CN(C)CCCNC(=O)C1CCNCC1	0	71µM*	13%	-6%	1%
O=C(/C=C/c1ccc([N+](=O)[O-])cc1)Oc1ccc(/C=N/NC(=O)c2ccncc2)cc1	.	35µM*	-2%	-5%	-12%
COC/C=C/C1=CC2=CC(=O)C(C)(OC(=O)c3cnc4ccccc4n3)C(=O)C2=CN1CCc1ccccn1 (centres undefined)	-1	.	.	.	.
O=C(O)CCc1ccc(-c2ccccc2)n1-c1ccc(C(=O)O)cc1	9	79µM*	-1%	5%	1%
Cc1ccccc1N/N=C/c1sc(=O)n(Cc2cccc(C(=O)O)c2)c1Cl	6	50µM*	-3%	1%	-9%
N#Cc1ccsc1NC(=O)CCS(=O)(=O)c1ccccc1	.	3.2µM*	-1%	2%	-7%
Cc1ccc(C)c(S(=O)(=O)Nc2ccc3scnc3c2)c1	-45*	9%	6%	0%	16%
CN(C)CCN(Cc1ccccc1)S(=O)(=O)c1ccc(-c2ccc(=O)[nH]n2)s1	2	40µM*	0%	11%	0%
COC(=O)c1cc(NC(=S)NC(=O)c2ccccc2)ccc1N1CCOCC1	.	28µM*	1%	-15%	-6%
CCN1CCN(C(c2cccc(OC)c2)c2c(O)cc(C)n(Cc3ccco3)c2=O)CC1 (centres undefined)	.	11µM*	.	2%[57.1 µM]	27%
COc1ccc(C2=Nn3c(nnc3-c3cccc(OC)c3OC)SC2)cc1OC	1	.	.	.	.
O=C(/C=C/c1ccccc1Cl)c1ccccc(=O)c1O	2	35µM*	5%	-7%	0%
COc1ccc(N2C(=O)CC(Sc3nnc(-c4ccccc4)o3)C2=O)cc1 (centres undefined)	2	40µM*	19%	2%	-2%
COc1ccc2c(c1)c(C(=O)N/N=C/c1cccc(O)c1)c(C)n2C	-4	-12%	6%	-9%	3%
CNc1nc(C#N)nc(Nc2ccccc2)n1	0	.	.	.	.
Cc1ccccc1OCC(=O)N/N=C/c1cccc(Oc2ccc([N+](=O)[O-])cc2[N+](=O)[O-])c1	-49*	-26%	3%	-2%	32%
c1ncc2snnc2n1	.	5%	.	0%	.
SMILES	FBPA coupling cs	TrxR1 inh	Eya2 phos inh	TrxR1 substrate	mIDH1 inhibitor
O=C(O)CCN1CC2([N+](=O)[O-])C=CC(=O)C([N+](=O)[O-])(C1)C2CC(=O)c1ccccc1 (centres undefined)	-52*	14µM*	-17%	-11%	2%
COC(=O)c1c(NC(=O)c2ccccc2)sc(Cc2ccccc2)c1C	0	12%	12%	14%	2%
CSCC[C@H](NC(=O)CNC(=O)CNC(=O)[C@H](CO)NC(=O)[C@H](CCCNC(=N)N)NC(=O)[C@H](CO)NC(=O)[C@H](CC(C)C)NC(=O)[C@H](CC(C)C)NC(=O)CNC(=O)[C@H](C)NC(=O)[C@H](CC(C)C)NC(=O)[C@H](CCCNC(=N)N)NC(=O)[C@H](Cc1cnc[nH]1)NC(=O)[C@@H](NC(=O)[C@@H](N)C(C)C)[C@@H](C)O)C(=O)N[C@H](C(=O)N[C@@H](CCCCN)C(=O)N[C@@H](CO)C(=O)N[C@@H](CC(N)=O)C(=O)N[C@@H](Cc1ccccc1)C(=O)N[C@H](C(=O)N1CCC[C@H]1C(=O)N[C@H](C(=O)N[C@@H](CC(N)=O)C(=O)N[C@H](C(=O)NCC(=O)N[C@@H](CO)C(=O)N[C@@H](CCCCN)C(=O)N[C@@H](C)C(=O)N[C@@H](Cc1ccccc1)C(N)=O)C(C)C)[C@@H](C)O)C(C)C)C(C)C	0	.	.	.	.
COc1cc(-c2noc(C)c2C#CCCN2C(=O)c3ccccc3C2=O)cc(OC)c1OC	.	2%	.	4%	.
CC(C)Cn1[nH]c2c3c(ccc2c1=O)C(=O)c1ccccc1C3=O	-30*	-4%	-12%	-5%	8%
O=C(NCCc1nc2ccccc2n1CCOc1cccc2ccccc12)C1CCCCC1	.	-17%	.	-8%	.
COc1ccc(C(=O)CNC2=NCCC2)cc1	1	24%[57.1 µM]	15%	8%[57.1 µM]	3%
CCC1Oc2ccc(C)cc2N(CC(=O)NC2CCCCC2)C1=O (centres undefined)	-2	12%	13%	6%	9%
O=[N+]([O-])c1ccc2c(c1)/C(=C/c1ccc(C=S)cc1)C=C2	.	?	.	-4%	.
CN1CCN(C2=C(NS(=O)(=O)c3ccccc3)C(=O)c3ccccc3C2=O)CC1	-46*	-33%	4%	-11%	-7%
N#Cc1c(C(F)(F)F)cc(-c2cccs2)nc1SCc1ccc(Cl)nc1	-2	50µM*	-1%	149%	2%
CCn1c(SCC(=O)Nc2cccnc2Cl)nnc1-c1ccccc1	3	5%	-6%	3%	4%
COc1cc2nc(N3CCCN(C)CC3)nc(N(C)C)c2cc1OC	.	-32%	.	-4%	.
NCCCN(Cc1ccc(Cl)cc1)c1ccc(Br)cn1	.	-3%	.	6%	.
O=C1C=C(Nc2cccc3cccnc23)c2ccccc2C1=O	-65*	?	-25%	-11%	16%
O=[N+]([O-])c1ccc(Oc2cccc3cccnc23)c([N+](=O)[O-])c1	-42*	-19%	0%	-1%	32%
Cc1ccc(/C=C2\CCC3=C2OC(N)=C(C#N)C3c2ccc(C)cc2)cc1 (centres undefined)	-4	50µM*	14%	-9%	2%
O=C1c2oc3ccccc3c(=O)c2C(c2cccc(O)c2)N1CCCN1CCOCC1 (centres undefined)	3	45µM*	-10%	4%	5%
Nc1cnccn1	.	35%	.	117%	.
C/C(=N\NC(=O)CNc1cccc2ccccc12)c1ccccc1	-1	24%	0%	5%	-1%
Cc1ccc2c(=O)c3cccc(CC(=O)O)c3oc2c1C	13	.	.	.	.
Cc1[nH]c2ccccc2c1C1C(c2ccccc2)=NN=C(C(C)C)N1O (centres undefined)	3	45µM*	-8%	-9%	9%
